# Source: PubChem BioAssay (NCI)
# Values joined by “and” are separate entries in the source; they are usually repeats but may differ in a detail not shown here. Equal entries are not always repeated. About 79,000 compounds went through this panel and 15% of them were active in at least one assay; those are over-represented in the sample as a whole. Active and inactive are the calls of the source. Cut-off read from the data, not from the text of the source: active = growth inhibition above about 70%; inactive = the rest.
# Test: NCI Yeast Anticancer Drug Screen. Data for the cln2 rad14 strain (AID 165);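 note: 0% = growth equal to vehicle treated cultures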
# Conditions: S. cerevisiae cln2 rad14 strain, at 50.0 µM, stronger effect = higher value
# In short: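 cln2 rad14 yeast strain; compound exposure; growth inhibition read vs vehicle controls.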
row,SMILES,growth inhibition
1,O=C1NC(=O)C(c2ccsc2)C(=O)N1,-40.5% (inactive)
2,[NH-]C(CO)C(=O)O.[NH-]C(CO)C(=O)O.[Pd+2] (stereo not given),-7.2% (inactive)
3,CCc1ccc(OP(=O)(Oc2cc(C)cc(C)c2)Oc2cc(C)cc(C)c2)cc1,3.45% (inactive)
4,Cc1cccc(C)c1OCC1=NCCN1,-55.6% (inactive)
5,ClCCN(CCCl)c1ccc(CCN2CCOCC2)cc1,37.4% (inactive)
6,Cn1c(O)c(C=N)c(=O)n(C)c1=O,7.45% (inactive)
7,CC(C(O)c1cccnc1)[N+](=O)[O-] (stereo not given),-10.1% (inactive)
8,CN1CCC2=C(c3ccccc3)c3ccccc3C2C1 (stereo not given),-9.85% (inactive)
9,Cc1nn[n-]n1.N.N.N.N.N.[Cl-].[Co+3],27.9% (inactive)
10,C/C(=C\COc1ccc2ccc(=O)oc2c1)C1=CC(=O)C(C)(C)O1,9.85% (inactive)
11,CN(Cc1cnc2nc(N)nc(N)c2n1)c1ccc(C(=O)NC(CCC(=O)NC(CC(P(=O)(O)O)P(=O)(O)O)C(=O)O)C(=O)O)cc1 (stereo not given),16.6% (inactive)
12,Cc1ccc(N)c(N)c1,9.8% (inactive) and 32.2% (inactive)
13,COc1ccc2ccc3oc([N+](=O)[O-])cc3c2c1,-14% (inactive)
14,NCCN.NCCN.[Cl-].[O]=[Re]=[O],-62.5% (inactive)
15,CC(=O)O,4.05% (inactive)
16,CCCC1(CCS)C(=O)NC(=O)NC1=O,5.25% (inactive)
17,Cc1cc(N(CCCl)CCCl)ccc1C=N/C(C#N)=C(\N)C#N,-8.6% (inactive)
18,O=C1CCP(c2ccccc2)(c2ccccc2)(c2ccccc2)O1,25.7% (inactive)
19,CO[C@H]1Nc2c(ccc(C)c2O)C(=O)N2C=C(/C=C/C(N)=O)C[C@@H]12,90.2% (active)
20,CC12CCC3C(=CC=C4CC(O)CCC43C)C1CCC2=O (stereo not given),0.95% (inactive) and -45.7% (inactive)

row,SMILES,growth inhibition
1,Fc1ccc(C2(N3CCC4(CC3)OCCO4)CCCCC2)cc1,-15.5% (inactive)
2,CC1CCCN(C(c2ccccc2)C(O)c2ccccc2)C1 (stereo not given),-19.4% (inactive)
3,COc1cc[c]([Pb]([c]2ccc(Cl)cc2)([c]2ccc(Cl)cc2)[c]2ccc(OC)cc2)cc1,-25.7% (inactive)
4,CCN(CCCl)c1cccc(NC(=O)c2ccc(C(=O)Nc3cccc(CN(C)C)c3)cc2)c1,-1.95% (inactive)
5,N.N.N.N.[Co+3].[O-][Cl+3]([O-])([O-])[O-].[OH3+].[OH3+],13.9% (inactive)
6,N#C[C@H](OC1OC(COC2OC(CO)C(O)C(O)C2O)C(O)C(O)C1O)c1ccccc1 (stereo not given in full),-1.3% (inactive)
7,CN1c2ccccc2NP1(=S)c1ccccc1 (stereo not given),40.5% (inactive)
8,C[n+]1ccccc1-c1ccc[n+](CCCC[n+]2cccc(-c3cccc[n+]3C)c2)c1,-25.6% (inactive)
9,O=P(O)(OCCc1ccccc1)Oc1ccccc1O,-1.15% (inactive)
10,COc1cc([C@@H]2c3cc(O)c(OC)cc3C[C@H]3C(=O)OC[C@@H]23)ccc1O,10.3% (inactive)
11,c1ccc2c(c1)ccc1[s+]cccc12,25.4% (inactive)
12,CC1CC2CCC1(CO)CN2 (stereo not given),4.65% (inactive)
13,CN(C)c1c2c(=O)n(C)c(=O)n(C)c2nc2cccc[n+]12,2.9% (inactive)
14,CC(C)N(C#N)C(C)C,9.6% (inactive)
15,C1CC[N-]CC1.CC(=N\O)/C(C)=N/O.CC(=N\O)/C(C)=N/O.C[CH-]C(C)O.[Co+2],8.2% (inactive)
16,OC1(CN2CCCCC2)N=C(c2ccccc2)c2ccsc2-n2cccc21 (stereo not given),22.2% (inactive)
17,NCCN.NCCN.O=C([O-])CCl.O=C([O-])CCl.[Co+3].[O-][Cl+3]([O-])([O-])[O-],8.4% (inactive)
18,CN(C)P(=S)(N(C)C)N1CCOCC1,-16.8% (inactive)
19,CC(=N\O)/C(C)=N/O.CC(=N\O)/C(C)=N/O.[Ni],0.95% (inactive)
20,COP(=O)(O)NC(C)=O,-64.5% (inactive)
